The results in this text go back to PubChem BioAssay (NCI).

Assay in all cases: NCI-60 one-dose screen, 48 h (100 = growth as untreated, 0 = no growth, -100 = all killed)
Conditions in all cases: 10 µM unless noted

Assay [1] concerns SK-MEL-2 melanoma.
For assay [2], the system named is EKVX NSCLC.
For assay [3], the system named is SN12C renal.
Assay [4] deals with UO-31 renal.
Assay [5] concerns TK-10 renal.
Assay [6] has as its system ACHN renal.
Assay [7] relates to A498 renal.
Assay [8] concerns CCRF-CEM leukemia.
The subject of assay [9] is MOLT-4 leukemia.
The test system of assay [10] is SR leukemia.
The test system of assay [11] is RPMI-8226 leukemia.
In assay [12] the test system is OVCAR-8 ovarian.
In assay [13] the test system is OVCAR-5 ovarian.
Assay [14] has as its system OVCAR-4 ovarian.
The test system of assay [15] is SK-OV-3 ovarian.
The test system of assay [16] is IGROV1 ovarian.
Assay [17] deals with OVCAR-3 ovarian.
Assay [18] has as its system HS 578T breast.
Assay [19] deals with NCI/ADR-RES ovarian.

Each structure is given as a SMILES string. Compounds without any hit were thinned out: in the full panel of roughly 83,000, 20% have a hit.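 Single-concentration screen, 48 h exposure, 96-well plates. Endpoint: percent growth. Below 10 = active.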 Values without a mark were called inactive. Active and inactive are the calls of the source.

Turning to `CCOc1cccc(Nc2nc(N)nc3[nH]c4ccc(O)cc4c23)c1`, the growth in assay [1] is 90.2%; in [2] it was 27.8%; in assay [3], 54.1%; in assay [4], 36.4%; in assay [5], 27.2%; in [6], 40.8%. The growth in assay [7] was 51%; in assay [8] it was 61.7%; in assay [9], 53.9%; in assay [10], 65.7%; in [11], 42.4%; in [12], 77.6%. Also, the growth in assay [13] was 63.1%; in assay [14], 66.3%; in assay [15], 55.9%; in assay [16], 16.7%; in [17], 58.5%; in assay [18], 58.5%. The growth in assay [19] was 80.4%.

On to `c1ccc2nc(Cn3cc[n+](Cc4ccc5ccccc5n4)c3)ccc2c1`, for which the growth in [1] is 55%; in assay [2] it was 88.3%; in [3], 40.5%; in [4] it was 88%; in assay [5] it was 98.3%; in [6], 102%. The growth in [7] was 90.7%; in assay [8] it was 80%; in assay [9] it was 65.4%; in [10] it was 47.8%; in assay [11], 29.6%; in assay [12], 76.2%. Moreover, the growth in assay [13] was 86.9%; in [14], 33.7%; in assay [15], 86.9%; in assay [16], 68.3%; in assay [17] it was 52%; in assay [18], 75.3%. In addition, the growth in [19] is 107%.

Consider `C=C1C(=O)O[C@H]2[C@H]1CC/C(COC(=O)c1cccc3ccccc13)=C\CC[C@@]1(C)O[C@@H]21`, for which the growth in assay [1] is -65.6% (active); in [2], -81.9% (active); in [3] it was -55.3% (active); in assay [4] it was -100% (active); in assay [5], -73.1% (active); in assay [6] it was -100% (active). Further, the growth in assay [7] was 82.2%; in assay [8], -19% (active); in [9] it was -15.1% (active); in [10], -31.4% (active); in assay [11] it was -40.5% (active); in assay [12] it was -42.8% (active). In addition, the growth was -47.9% (active) in [13]; -38.9% (active) in [14]; 84.3% in assay [15]; -68.5% (active) in assay [16]; -86.5% (active) in [17]; 2.83% (active) in assay [18]. For the same molecule, the growth in [19] is -28.4% (active).

For `C=C1C(=O)O[C@H]2[C@H]1CC/C(COC(=O)c1cc(OC)c(OC)c(OC)c1)=C\CC[C@@]1(C)O[C@@H]21`, the growth is -39.4% (active) in [1]; -70.6% (active) in assay [2]; -5.94% (active) in assay [3]; -99% (active) in assay [4]; -64.4% (active) in assay [5]; -87.7% (active) in assay [6]. Also, the growth was 59.8% in assay [7]; -22% (active) in assay [8]; -14.8% (active) in [9]; -13.2% (active) in assay [10]; -36.2% (active) in [11]; -45.7% (active) in [12]. The growth in [13] is -12.4% (active); in [14], 20.1%; in [15], 97.6%; in assay [16], -8.27% (active); in assay [17] it was -69.8% (active); in assay [18] it was 32.9%. Moreover, in [19], the growth is 10.9%.

Regarding `Cc1ccccc1C[P+](c1ccccc1)(c1ccccc1)c1ccccc1`, the growth is 2.07% (active) in [1]; 29.5% in [2]; 40.5% in [3]; 76.6% in [4]; 36.1% in [5]; 71% in [6]. The growth in assay [7] was 89.5%; in assay [8] it was 24.9%; in assay [9], 35.7%; in assay [10] it was 22.2%; in assay [11] it was 10%; in assay [12] it was 18.7%. For the same molecule, the growth is 55.2% in assay [13]; 3.27% (active) in assay [14]; 42.6% in assay [15]; 20% in assay [16]; 1.98% (active) in assay [17]; 114% in assay [19].

With `O=[N+]([O-])c1cccc2cc(S(=O)(=O)O)ccc12`, the growth in assay [1] was 101%; in [2], 96.2%; in assay [3] it was 98%; in [4], 92.2%; in assay [5], 94%; in assay [6], 112%. The growth is 115% in assay [7]; 94.6% in [8]; 85.5% in assay [9]; 103% in assay [10]; 99% in assay [11]; 98.9% in [12]. Also, the growth in assay [13] was 107%; in [14], 114%; in assay [15], 95.1%; in assay [16] it was 104%; in [17] it was 99.8%; in [18] it was 107%. The growth in assay [19] was 101%.

Regarding `COc1ccccc1S(=O)(=O)Nc1ccc2c3c(cc(-c4cnn(C5CC5)c4)nc13)C(=O)N2C`, the growth in [1] is 78.6%; in assay [2], 56.1%; in assay [3] it was 76.7%; in assay [4], 34.9%; in assay [5], 48.2%; in [6], 68%. The growth in assay [7] is 59.3%; in [8] it was 76.9%; in assay [9], 56.3%; in assay [10] it was 51.3%; in assay [11], 10%; in assay [12] it was 70.1%. The growth in assay [13] was 72.6%; in [14], 62.2%; in assay [15] it was 55.8%; in [16], 59.2%; in assay [17] it was 69.8%; in assay [18] it was 55.9%. Also, the growth in [19] was 59%.

Regarding `Oc1ccc(O)c(-[n+]2ccccc2)c1`, the growth is 101% in [1]; 105% in [2]; 98.1% in assay [3]; 94% in assay [4]; 100% in assay [5]; 107% in [6]. Further, the growth in assay [7] is 108%; in assay [8] it was 101%; in [9], 91.9%; in assay [10], 93.7%; in [11], 99.7%; in [12], 99.5%. In addition, the growth in assay [13] is 108%; in assay [14], 108%; in assay [15], 98.7%; in [16], 107%; in assay [17] it was 109%; in [18], 96%. The growth in assay [19] is 108%.
